Where “and” joins values, the source holds several entries; their conditions need not be identical. Identical values can stand only once. Records with an inconclusive call do not appear. Calls of active or inactive are those of the source. Unless noted, calls follow the shape of the full dose curve.
Legend:
[1] = qHTS assay to identify small molecule agonists of the vitamin D receptor (VDR) signaling pathway - cell viability counter screen (AID 743224; active = well fitted curve in the direction sought with a large enough effect in the repeat runs; an effect the other way counts as inactive or inconclusive; also: series mostly up to about 63 µM; % is scaled to controls: 0 for no effect and ±100 for the full control effect; nearly all actives have a fitted effect of over 50% in size)
Method in brief: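 VDR-bla cells were preincubated 4 h at 37C/5% CO2, then exposed to compounds for 16 h. After the 2 h room-temperature bla FRET read, CellTiter-Glo was added to the same wells and luminescence read after 30 min.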

[2] = qHTS assay to identify small molecule antagonists of the vitamin D receptor (VDR) signaling pathway - cell viability counter screen (AID 743225; active = well fitted curve in the direction sought with a large enough effect in the repeat runs; an effect the other way counts as inactive or inconclusive; also: % is scaled to controls: 0 for no effect and ±100 for the full control effect; nearly all actives have a fitted effect of over 50% in size)
Method in brief: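 Cytotoxicity counter screen read by CellTiter-Glo luminescence (30 min, room temperature) in the same wells as the VDR-bla antagonist readout. HEK 293T VDR-UAS-bla cells had 16 h at 37C with compound and 3 nM (final) 1-alpha,25-dihydroxyvitamin D3, then 2 h with FRET substrate.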

[3] = qHTS assay to identify small molecule agonists of the NFkB signaling pathway (AID 1159509; active = well fitted curve in the direction sought with a large enough effect in the signal ratio in the repeat runs, not every such curve was filed as active; the % refers to the signal ratio; also: series mostly up to about 61 µM; % is scaled to controls: 0 for no effect and ±100 for the full control effect)
Method in brief: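 NFkB-bla ME-180 cells with a beta-lactamase reporter under an NF-kB response element were plated overnight, treated with compounds in DMSO for 5 hr at 37 C, then loaded with FRET substrate for 1.5 hr at room temperature.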

[4] = qHTS assay to identify small molecule agonists of the NFkB signaling pathway - cell viability counter screen (AID 1159515); also: series mostly up to about 61 µM; % is scaled to controls: 0 for no effect and ±100 for the full control effect; nearly all actives have a fitted effect of over 55% in size
Method in brief: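 NFkB-bla ME-180 cells, 2,000/well, were plated overnight at 37 C, 5% CO2, then exposed to compounds in DMSO for 5 hr. After the bla FRET read, CellTiter-Glo was added to the same wells; luminescence was read after 30 min at room temperature.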

[5] = qHTS assay to identify small molecule agonists of the endoplasmic reticulum stress response signaling pathway - cell viability counter screen (AID 1159517); also: series mostly up to about 61 µM; % is scaled to controls: 0 for no effect and ±100 for the full control effect; nearly all actives have a fitted effect of over 50% in size
Method in brief: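 Luminescence readout: CellTiter-Glo, 30 min RT, same wells as the ESRE-bla reporter read. HeLa ESRE-bla, 1,500 cells/well, o/n 37 C; cpd 5 hr 37 C/5% CO2.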

[6] = qHTS assay to identify small molecule antagonists of the retinoid-related orphan receptor gamma (ROR-gamma) signaling pathway - cell viability counter screen (AID 1159520; active = well fitted curve in the direction sought with a large enough effect in the repeat runs; an effect the other way counts as inactive or inconclusive; also: % is scaled to controls: 0 for no effect and ±100 for the full control effect; nearly all actives have a fitted effect of over 50% in size)
Method in brief: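 Tet-on ROR gamma CHO cells (1,000/well) were plated 4 hr, given compounds in DMSO for 2 hr at 37 C, then induced with 1 uM final doxycycline for 16 hr. Viability was read as ATP by CellTiter-Glo luminescence after 30 min.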

[7] = qHTS assay to identify small molecule agonists of the AP-1 signaling pathway - cell viability counter screen (AID 1159525); also: nearly all actives have a fitted effect of over 55% in size
Method in brief: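 ME-180 AP-1-bla, 2500 cells/well, Opti-MEM + 0.5% dialyzed FBS; overnight 37 °C; cpd 15-pt titration, 5 h 37 °C; CellTiter-Glo 30 min RT; luminescence read; normalised to TOAB and DMSO controls.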

[8] = qHTS assay to identify small molecule agonists of the AP-1 signaling pathway (AID 1159526); also: % is scaled to controls: 0 for no effect and ±100 for the full control effect
[9] = target: Nuclear receptor ROR-gamma (Homo sapiens) (UniProt P51449); assay: qHTS assay to identify small molecule antagonists of the retinoid-related orphan receptor gamma (ROR-gamma) signaling pathway (AID 1159521; active = well fitted curve in the direction sought with a large enough effect in the repeat runs; an effect the other way counts as inactive or inconclusive)
Method in brief: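 Antagonist read-out: drop in luminescence (ONE-Glo) from an RORE-LUC reporter in CHO cells with doxycycline-inducible ROR-gamma; 2 hr compound pretreatment, 1 uM doxycycline, 16 hr incubation at 37 C.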

[10] = qHTS assay to identify small molecule agonists of the endoplasmic reticulum stress response signaling pathway (AID 1159516; active = well fitted activation curve with a large enough effect in the signal ratio in the repeat runs, not every such curve was filed as active; the % refers to the signal ratio; also: % is scaled to controls: 0 for no effect and ±100 for the full control effect)
Method in brief: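 CellSensor ESRE-bla HeLa cells, carrying a beta-lactamase reporter driven by the ER stress response element, were plated overnight and exposed to compounds for 5 hr at 37 C. Reporter activity was read as FRET substrate fluorescence after 2 hr at room temperature.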

CC1CCC(C(C)C)C(O)C1 (centres undefined)
inactive: Potency [1] | outcome [2] | outcome [3] | outcome [4] | outcome [5] | Potency [6] | Potency [7] | outcome [8]

CCOC(=O)NNc1nncc2ccccc12
inactive: Potency [1] | outcome [2] | outcome [3] | outcome [4] | outcome [5] | Potency [6] | Potency [7] | outcome [8]

O=S(=O)(O)c1ccc2ccccc2c1
inactive: Potency [1] | outcome [2] | outcome [3] | outcome [4] | outcome [5] | Potency [6] | Potency [7] | outcome [8]

O=C(O)CC(C(=O)O)C(CC(=O)O)C(=O)O (centres undefined)
inactive: Potency [1] | outcome [2] | outcome [3] | outcome [4] | outcome [5] | Potency [6] | Potency [7] | outcome [8]

Nc1cc([N+](=O)[O-])ccc1O
inactive: outcome [2] | outcome [3] | outcome [4] | outcome [5] | Potency [6] | Potency [7] | outcome [8]

CC1=CC(=O)NS(=O)(=O)O1
inactive: outcome [2] | outcome [3] | outcome [4] | outcome [5] | Potency [6] | Potency [9] | Potency [7] | outcome [8]

CCCCCC1=CCCC1=O
inactive: outcome [2] | outcome [3] | outcome [4] | outcome [10] | outcome [5] | Potency [6] | Potency [7] | outcome [8]

C[C@H]1C[C@H]2[C@@H]3CCC4=CC(=O)C=C[C@]4(C)[C@@]3(F)[C@@H](O)C[C@]2(C)[C@@]1(O)C(=O)CO
inactive: outcome [3] | outcome [4] | outcome [5] | Potency [6] | Potency [9] | Potency [7] | outcome [8]

COS(C)(=O)=O
inactive: Potency [1] | outcome [2] | outcome [3] | outcome [4] | outcome [5] | Potency [6] | Potency [7] | outcome [8]

CCCCCOC(C)=O
inactive: outcome [2] | outcome [3] | outcome [4] | outcome [5] | Potency [6] | Potency [7] | outcome [8]

O=C(OCCOCCOC(=O)c1ccccc1)c1ccccc1
inactive: Potency [1] | outcome [2] | outcome [3] | outcome [4] | outcome [5] | Potency [6] | Potency [9] | Potency [7] | outcome [8]

CCCCCCCCCCCCc1ccccc1
inactive: outcome [2] | outcome [3] | outcome [4] | outcome [10] | outcome [5] | Potency [6] | Potency [7] | outcome [8]

CCCCCCCC(=O)OC
inactive: outcome [2] | outcome [3] | outcome [4] | outcome [5] | Potency [6] | Potency [9] | Potency [7] | outcome [8]

CC(=O)Nc1ccccc1
inactive: outcome [2] | outcome [3] | outcome [4] | outcome [5] | Potency [6] | Potency [7] | outcome [8]

O=C(O)c1ccccc1C(c1ccc(O)cc1)c1ccc(O)cc1
inactive: outcome [2] | outcome [3] | outcome [4] | outcome [5] | Potency [6] | Potency [9] | Potency [7] | outcome [8]

CC(C)(C)[C@@H](O)[C@@H](Cc1ccc(Cl)cc1)n1cncn1
inactive: outcome [2] | outcome [3] | outcome [4] | outcome [5] | Potency [6] | Potency [9] | Potency [7] | outcome [8]

O=C=NCCCCCCN=C=O
inactive: outcome [2] | outcome [3] | outcome [4] | outcome [10] | outcome [5] | Potency [6] | Potency [7] | outcome [8]

O=c1[nH]c(=O)n([C@H]2C[C@H](O)[C@@H](CO)O2)cc1Br
inactive: Potency [1] | outcome [2] | outcome [3] | outcome [4] | outcome [5] | Potency [6] | Potency [7] | outcome [8]

O=P(OC(CCl)CCl)(OC(CCl)CCl)OC(CCl)CCl
inactive: Potency [1] | outcome [2] | outcome [3] | outcome [4] | outcome [10] | outcome [5] | Potency [6] | Potency [7]

CCN(CC)CCCC(C)Nc1ccnc2cc(Cl)ccc12 (centres undefined)
inactive: Potency [1] | outcome [2] | outcome [3] | outcome [4] | outcome [5] | activity, negative = cytotoxicity [6] -1.33% [at 8.39 µM] and 0.877% [at 19 µM] | viability change, negative = cytotoxic [7] 0.716% [at 6.97 µM] and 1.22% [at 15.8 µM] | activation [8] 0.84% [at 6.97 µM] and -1.42% [at 15.8 µM]

CCCCC(CC)COC(=O)CS (centres undefined)
inactive: Potency [1] | outcome [2] | outcome [3] | outcome [4] | outcome [5] | Potency [6] | Potency [7] | outcome [8]

C=C(C)C(=O)OCCOCCOCCOC(=O)C(=C)C
inactive: Potency [1] | outcome [2] | outcome [3] | outcome [4] | outcome [5] | Potency [6] | Potency [7] | outcome [8]

CN(C)CCCN
inactive: outcome [2] | outcome [3] | outcome [4] | outcome [10] | outcome [5] | Potency [6] | Potency [7] | outcome [8]

COc1ccc2cc([C@H](C)C(=O)O)ccc2c1
inactive: outcome [2] | outcome [3] | outcome [4] | outcome [5] | Potency [6] | Potency [9] | Potency [7] | outcome [8]

O=C(Oc1ccccc1)c1ccccc1
inactive: Potency [1] | outcome [2] | outcome [4] | outcome [10] | outcome [5] | Potency [6] | Potency [9] | Potency [7] | outcome [8]

CC1=CCC2CC1C2(C)C (centres undefined)
inactive: Potency [1] | outcome [2] | outcome [3] | outcome [4] | outcome [5] | Potency [6] | Potency [7] | outcome [8]

CCc1cccc(C)c1N
inactive: outcome [2] | outcome [3] | outcome [4] | outcome [10] | outcome [5] | Potency [6] | Potency [7] | outcome [8]
